# Inconclusive results are not listed. A call without a number means that no potency is given here. The source made the active and inactive calls. Calls follow the shape of the dose curve; as a rule, active = well fitted inhibition curve with a large enough effect; inconclusive = small, poorly fitted or top-dose-only effect, or effect the other way; inactive = flat fitted curve, though single readings scatter.
# Molecular target: Lysosomal acid glucosylceramidase (Homo sapiens) (UniProt P04062)
# Test: qHTS Assay for Inhibitors and Activators of N370S glucocerebrosidase as a Potential Chaperone Treatment of Gaucher Disease: Purified N370S Glucocerebrosidase Cleavage of Glucosylceramide
# Conditions: purified N370S GCase; series mostly up to 77.6 µM
# Excerpt: NIH Chemical Genomics Center [NCGC]
# NIH Molecular Libraries Probe Production Centers Network [MLPCN]
# Assay Submitter (PI): Wei Zheng
# Glucocerebrosidase (GC) catalyzes the hydrolysis of beta-glucocerebroside to glucose and ceramide in lysosomes. Mutations in the glucocerebrosidase gene result in Gaucher disease, an autosomal recessive lysosomal storage disorder. Many of the mutations encountered in patients with Gaucher disease are missense alterations that may cause misfolding, decreased stability and/or mistrafficking of this lysosomal protein. […] These inhibitors include iminosugar analogs and three non-iminosugar inhibitors identified from a previous HTS of 62,000 compounds with the wild type recombinant enzyme. However, the enhancement of enzyme activity by the chaperone action of an enzyme inhibitor must be balanced against the direct inhibition of the enzyme. An enzyme activator could also function as a chaperone by binding to the enzyme and helping to correct its misfolding and mistrafficking. While activators for GC have not yet been identified, they may have better therapeutic potential than inhibitors. Therefore the discovery and development of chemical activators may provide a new strategy for the chaperone therapy.
# We have optimized a new assay using N370S mutant GC derived from the spleen of a Gaucher patient. […] In addition, the MLPCN compound library has expanded, which increases the chance of finding new and better probes.
# This assay characterizes compound activity using purified, mutant enzyme cleavage of the native substrate for the enzyme instead of mutant enzyme from tissue homogenate. Compound activity differences may be due to the absence of endogenous cofactors found in tissue homogenate as well as inherent differences in enzyme stability and catalytic activity using the difference substrates.
# NCGC Assay Protocol Summary:
# This is an enzyme assay using glucosylceramide from soy (Avanti Polar Lipids Catalog #: 131304P) as the substrate and recombinant human glucocerebrosidase as the enzyme preparation. Upon hydrolysis of the substrate, the glucose product can be detected using the Amplex Red Glucose Oxidase Assay Kit (Invitrogen catalog #: A22189). The product of this reaction can be read with a fluorescence plate reader with an excitation at 573 nm and an emission at 610 nm. Data were normalized to the controls for basal activity (without enzyme) and 100% activity (with enzyme). The AC50 values were determined from concentration-response data modeled with the standard Hill equation.
# Assay buffer for enzyme reaction: 50 mM citric acid (titrated with potassium phosphate to pH 5.9), 0.01% Tween-20 (pH 5.9 is an optimal condition for this enzyme assay)
# Assay buffer for Amplex Red reaction: Tris-HCl, pH 7.5
# 1536-well assay protocol for the glucocerebrosidase assay:
# (1) Add 2 ul/well glucocerebrosidase enzyme solution (5 nM final)
# (2) Add 23 nL compounds in DMSO solution. The final titration was 0.7 nM to 77 uM.
# (3) Add 1 ul of glucosylceramide solution (50 uM final)
# (4) Incubate at 37C for 40 min
# (5) Add 2 ul tris-HCl buffer with Amplex Red reagents
# (6) Incubate 45 min at room temperature.
# (7) Detect the assay plate in a ViewLux plate reader (PerkinElmer) with Ex=573 nm and Em=610nm.
# Keywords: Glucocerebrosidase, beta-glucosidase, Gaucher Disease, pharmacological chaperone, chaperone therapy, high throughput screening, glucocerebrosidase inhibitor, MLSMR, MLSCN, NIH Roadmap, qHTS and NCGC
# Lysosomal acid glucosylceramidase (Homo sapiens), sequence (P04062 whole entry N409S): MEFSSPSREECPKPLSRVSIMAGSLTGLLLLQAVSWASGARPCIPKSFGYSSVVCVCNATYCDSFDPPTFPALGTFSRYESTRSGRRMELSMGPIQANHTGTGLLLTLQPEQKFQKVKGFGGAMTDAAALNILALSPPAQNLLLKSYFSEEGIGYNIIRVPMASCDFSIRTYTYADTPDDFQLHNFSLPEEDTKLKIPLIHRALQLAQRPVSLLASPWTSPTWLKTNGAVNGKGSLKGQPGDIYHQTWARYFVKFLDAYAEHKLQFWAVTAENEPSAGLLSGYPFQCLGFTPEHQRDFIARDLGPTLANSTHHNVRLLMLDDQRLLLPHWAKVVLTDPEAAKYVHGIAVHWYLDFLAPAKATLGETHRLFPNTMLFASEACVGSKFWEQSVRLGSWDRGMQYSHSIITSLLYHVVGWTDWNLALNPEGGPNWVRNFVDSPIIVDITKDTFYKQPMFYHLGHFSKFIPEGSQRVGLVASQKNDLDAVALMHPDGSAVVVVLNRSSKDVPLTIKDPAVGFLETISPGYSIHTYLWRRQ
row,SMILES,Potency
1,O=C(COc1ccccc1C(=O)c1cnn(-c2ccccc2)c1)Nc1ccccc1,inactive
2,COc1ccc(-c2nc(N3CCN(S(=O)(=O)c4ccc(C)cc4)CC3)c3ccccc3n2)cc1,inactive
3,Cc1ccc(NC(=O)COc2ccccc2C(=O)Nc2ccccc2)cc1Cl,inactive
4,CC(=O)Nc1ccc(NC(=O)COc2ccccc2C(=O)Nc2cccc(Cl)c2Cl)cc1,inactive
5,O=C(Nc1cnn(Cc2ccc(F)cc2)c1)c1cnn2c(C(F)F)cc(-c3ccccc3)nc12,inactive
6,O=S(=O)(c1ccc(F)cc1)N1CCN(c2nc(-c3ccccc3)nc3cc(Cl)ccc23)CC1,inactive
7,O=C(CSc1nccc(-c2cccs2)n1)Nc1cccc(Cl)c1,inactive
8,Clc1ccccc1-c1nccc(NCc2ccccc2)n1,inactive
9,OCCNc1nc(-c2cccs2)nc2ccccc12,inactive
10,O=S(=O)(c1ccc2ccccc2c1)N1CCN(c2nc(-c3cccs3)nc3ccccc23)CC1,inactive
11,COc1cccc(CN(C)c2nc(-c3cccs3)nc3ccccc23)c1,inactive
12,O=S(=O)(c1ccc2c(c1)OCCO2)N1CCN(c2nc(-c3cccs3)nc3ccccc23)CC1,inactive
13,c1csc(-c2nc(NCC3CCCO3)c3ccccc3n2)c1 (configuration not stated),inactive
14,O=S(=O)(c1cccc2ccccc12)N1CCN(c2nc(-c3cccs3)nc3ccccc23)CC1,inactive
15,O=S(=O)(c1ccc(F)cc1)N1CCN(c2nc(-c3ccc(F)cc3)nc3cc(Cl)ccc23)CC1,inactive
16,Cc1ccc(-c2nc(N3CCN(S(=O)(=O)c4ccc(F)cc4)CC3)c3ccc(Cl)cc3n2)cc1,inactive
17,CCc1ccc(NC(=O)c2cnn3c(C(F)F)cc(C)nc23)cc1,inactive
18,O=S(=O)(c1ccc(Cl)cc1)N1CCN(c2nc(-c3cccs3)nc3ccccc23)CC1,inactive
19,CCCNC(=O)COC(=O)c1ccccc1OCC(=O)Nc1ccc(Br)cc1,inactive
20,O=S(=O)(c1ccccc1Cl)N1CCN(c2nc(-c3cccs3)nc3ccccc23)CC1,inactive
21,COc1ccccc1OCC(=O)Nc1oc(-c2ccccc2)c(-c2ccccc2)c1C#N,inactive
22,O=C(c1ccc2c(c1)OCCO2)N1CCN(c2nc(-c3cccs3)nc3ccccc23)CC1,inactive
